Giardia FBPA inh = qHTS Assay for Inhibitors of Fructose-1,6-bisphosphate Aldolase from Giardia Lamblia | A8B2U2 | purified Giardia FBPA | Potency, µM (titrated, usually from 59.6 µM), for inactives: at the top dose activity, negative = inhibition, usual class: inhibitors | 290,000 compounds, 0.71% hits | AID 2451, 2010; also: nearly all actives have a fitted effect of over 55% in size
Target sequence (A8B2U2 whole entry, looked up): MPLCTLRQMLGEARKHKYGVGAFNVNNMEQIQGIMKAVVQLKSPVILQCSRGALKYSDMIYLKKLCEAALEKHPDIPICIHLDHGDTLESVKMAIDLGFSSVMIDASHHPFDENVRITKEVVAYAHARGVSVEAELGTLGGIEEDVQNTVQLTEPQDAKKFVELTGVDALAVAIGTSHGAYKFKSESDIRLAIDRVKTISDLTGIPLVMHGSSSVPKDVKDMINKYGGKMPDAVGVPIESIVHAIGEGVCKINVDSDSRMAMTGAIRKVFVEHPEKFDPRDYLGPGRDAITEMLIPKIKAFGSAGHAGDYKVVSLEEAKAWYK
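Giardia FBPA (40 nM reagent) was preincubated 10 min at RT with compound (up to 57.5 uM final), then substrate plus GAPDH/TPI/NAD/arsenate coupling system with diaphorase/resazurin was added; resorufin fluorescence (525/598 nm) was read after 20 min.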
AmpC detergent = qHTS Inhibitors of AmpC Beta-Lactamase (assay with detergent); AmpC hydrolysis of nitrocefin, absorbance 480 nm, 0.01% Triton; Potency, µM (doses to about 114 µM), without a hit: top-dose activity change, negative = inhibition, hits mostly inhibitors; 370,000 compounds, 0.041% hits; AID 485294, 2010;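 also: 0% = no-compound wells and -100% = no-enzyme wells; nearly all actives have a fitted effect of over 25% in size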
Target sequence (P00811 whole entry, looked up): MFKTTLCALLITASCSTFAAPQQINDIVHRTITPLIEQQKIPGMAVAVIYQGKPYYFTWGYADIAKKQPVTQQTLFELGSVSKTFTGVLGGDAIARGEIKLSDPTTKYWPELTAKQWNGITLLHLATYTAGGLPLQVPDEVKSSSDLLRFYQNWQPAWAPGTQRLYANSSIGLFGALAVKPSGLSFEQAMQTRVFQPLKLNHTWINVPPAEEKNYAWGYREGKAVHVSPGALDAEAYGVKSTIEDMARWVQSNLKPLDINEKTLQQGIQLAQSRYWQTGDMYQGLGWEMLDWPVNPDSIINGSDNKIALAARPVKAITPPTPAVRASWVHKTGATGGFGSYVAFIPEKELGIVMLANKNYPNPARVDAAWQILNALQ
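AmpC (5.3 nM in the dispensed reagent) in 20 mM phosphate pH 7.0 with 0.01% (detergent screen) or 0.0001% Triton X-100 was preincubated with compounds for 15 min at room temperature. Nitrocefin was then added from an 800 uM solution, and hydrolysis was followed at 480 nm.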
RE007 growth inh = qHTS Assay for Inhibitors of the HIV-1 protein Vpr. S. pombe RE007 Vpr strain, BacTiter-Glo ATP luminescence, 24 h. Potency, µM (doses to about 92.2 µM), for inactives: at the highest dose activity change, negative = less growth, usual class: inhibitors. 360,000 compounds, 0.21% hits. AID 651644, 2012; active = well fitted falling curve with a large enough effect; inconclusive = small, poorly fitted or top-dose-only effect; inactive = no such curve, though single readings can be large or run the other way; also: nearly all actives have a fitted effect of over 50% in size
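Fission yeast RE007 carrying one integrated HIV-1 vpr copy, seeded at OD 0.01 in PMG+AL medium with 23 nL pinned compound. Grown 24 h at 30 degrees; viability read by BacTiter-Glo luminescence after 5 min.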
AmpC inh no detg = qHTS Inhibitors of AmpC Beta-Lactamase (assay without detergent) | Potency, µM (highest dose often 57.1 µM), without a hit: top-dose activity change, negative = inhibition, actives largely listed as inhibitors | AID 485341, 2010 | AmpC nitrocefin hydrolysis, absorbance 480 nm, 0.0001% Triton | P00811 | 330,000 compounds, 0.52% hits;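 also: plate controls were no compound for no effect and no enzyme for full effect; nearly all actives have a fitted effect of over 20% in size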
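20 mM phosphate pH 7.0 + 0.01% (detergent screen) or 0.0001% Triton X-100; 5.3 nM AmpC reagent; cpd preinc 15 min RT; nitrocefin (800 uM stock) to start; A480 q20 s × 4 min; Activity was normalised to no-enzyme and no-compound control wells.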
Sm TGR block = qHTS Assay for the Inhibitors of Schistosoma Mansoni Peroxiredoxins | AID 485364, 2010 | 360,000 compounds, 3% hits | Potency, µM (doses to about 114 µM), for inactives: at the top dose activity change, negative = inhibition, actives largely listed as inhibitors | purified TGR, DTNB reduction, TNB absorbance 405 nm | Schistosoma mansoni thioredoxin glutathione reductase (TGR), Q962Y6; also: nearly all actives have a fitted effect of over 60% in size
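Kinetic colorimetric format: TGR-catalysed, NADPH-driven DTNB reduction monitored via TNB absorbance. Enzyme dispensed at 20 nM; compound exposure 15 min at room temperature before reaction start.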
Starred values were filed as active, the others as inactive; [ ] = dose if it differs, or a comment. Most compounds without a hit are left out; they make up all but 3.4% or so of the library. Unless noted, calls follow the shape of the dose curve; as a rule, active = well fitted curve in the direction sought with a large enough effect; inconclusive = small, poorly fitted or top-dose-only effect, or another doubt; inactive = no such curve, though single readings can be large; an effect the other way counts as inactive or inconclusive. Unless noted, % is scaled to controls: 0 for no effect and ±100 for the full control effect; potency is read from the fitted curve at half-maximal effect.

Results for CCc1ccc(N(CC(=O)NC2CC2)S(=O)(=O)c2ccc(C)cc2)cc1 ?
AmpC detergent: 3.5%; RE007 growth inh: -5.1%; AmpC inh no detg: 47.6%; Sm TGR block: 39.8µM*

Results for Cc1ccc(-n2nc3c(c2NC(=O)c2ccco2)CS(=O)C3)c(C)c1 (centres undefined) ?
AmpC detergent: inconclusive; RE007 growth inh: 1.2%; AmpC inh no detg: -9.1%; Sm TGR block: 39.8µM*

Results for Cn1nnnc1Sc1ncnc2scc(-c3ccc[nH]3)c12 ?
AmpC detergent: 3.7%; AmpC inh no detg: -20.9%; Sm TGR block: 11.2µM*

Results for COc1cccc(CNC(=O)CCCNC(=O)c2ccc(Cl)cc2)c1 ?
AmpC detergent: -3.3%; RE007 growth inh: -26.3%; AmpC inh no detg: 29.9%; Sm TGR block: 22.4µM*

How did O=C(/C=C/c1ccc(-c2cccc([N+](=O)[O-])c2)o1)N1CCOCC1 do in these assays?
Giardia FBPA inh: 0.2%; AmpC detergent: 2.9%; RE007 growth inh: 1.7%; AmpC inh no detg: 30.7%; Sm TGR block: 39.8µM*

Results for CC1S/C(=N/N=C/c2ccco2)N(Cc2ccc(F)cc2)C1=O (centres undefined) ?
Giardia FBPA inh: -5.1%; AmpC detergent: 10.8%; RE007 growth inh: -0.1%; AmpC inh no detg: -17.7%; Sm TGR block: 31.6µM*

How did COc1ccc(/C(N)=N/OC(=O)c2ccc(Br)o2)cc1 do in these assays?
Giardia FBPA inh: -6.0%; AmpC detergent: -8.5%; RE007 growth inh: 5.1%; AmpC inh no detg: -6.1%; Sm TGR block: 0.5%

What do the screens show for `COc1ccc(/C=C2\CCc3c2nc2ccccc2c3C(=O)O)cc1OC`?
Giardia FBPA inh: -16.4%; AmpC detergent: -14.9%; RE007 growth inh: -15.2%; AmpC inh no detg: -18.9%; Sm TGR block: -14.8%

Results for Cc1ccc(CNC(=O)c2cn(C3CCCC3)c(=O)c3c2c2ccccc2n3C)o1 ?
Giardia FBPA inh: -6.6%; AmpC detergent: 7.8%; Sm TGR block: 8.91µM*

How did CN(C)[C@H]1C(=O)C(C(=O)NCN2CCCC2)=C(O)[C@]2(O)C(=O)C3=C(O)c4c(O)cccc4[C@@](C)(O)[C@H]3C[C@@H]12 do in these assays?
Giardia FBPA inh: 4.46µM*

How did Cn1ccnc1C(O)(c1ccccc1)c1nccn1C do in these assays?
Giardia FBPA inh: inconclusive; AmpC detergent: -6.4%; RE007 growth inh: 23.9%; AmpC inh no detg: -8.3%; Sm TGR block: 1.6%

What do the screens show for `Cc1ccc(S(=O)(=O)Oc2ccccc2/C=N/NC(=O)c2nn(C)cc2[N+](=O)[O-])cc1`?
Giardia FBPA inh: 1.1%; AmpC detergent: -9.5%; RE007 growth inh: -27.7%; AmpC inh no detg: -9.1%; Sm TGR block: -0.9%

Results for CC1CN(CC(=O)c2ccccc2Cl)CC(C)O1 (centres undefined) ?
Giardia FBPA inh: -6.1%; AmpC detergent: -9.2%; RE007 growth inh: -4.0%; AmpC inh no detg: -11.6%; Sm TGR block: 44.7µM*

How did COc1cccc(-c2nc(CS(=O)(=O)CC(=O)Nc3cc(OC)ccc3OC)c(C)o2)c1 do in these assays?
Giardia FBPA inh: -14.6%; AmpC detergent: -0.9%; RE007 growth inh: 7.8%; AmpC inh no detg: 60.1%; Sm TGR block: 50.1µM*

How did COc1ccc(/C=N/NC(=O)c2ccccc2O)cc1Cn1nnc2ccccc21 do in these assays?
Giardia FBPA inh: 6.2%; AmpC detergent: -1.6%; RE007 growth inh: 7.3%; AmpC inh no detg: -39.9%; Sm TGR block: 7.2%

How did Cc1nnc(C)c2c(C)n(-c3ccccc3)c(C)c12 do in these assays?
Giardia FBPA inh: -11.1%; AmpC detergent: -3.7%; RE007 growth inh: -9.7%; AmpC inh no detg: 21.6%; Sm TGR block: -17.8%

How did CN(C)CCCN1C(=O)C(=O)/C(=C(/O)c2ccccc2)C1c1ccccn1 (centres undefined) do in these assays?
Giardia FBPA inh: -6.4%; AmpC detergent: inconclusive; AmpC inh no detg: -11.5%; Sm TGR block: -19.5%

What do the screens show for `c1coc(-c2nnc3sc(-c4cccs4)nn23)c1`?
Giardia FBPA inh: 1.0%; AmpC detergent: 4.6%; RE007 growth inh: -0.1%; AmpC inh no detg: -32.9%; Sm TGR block: 17.8µM*

Results for CCCOc1ccc(N2C(=O)CC(N3CCN(c4ccccc4OC)CC3)C2=O)cc1 (centres undefined) ?
Giardia FBPA inh: -2.1%; AmpC detergent: inconclusive; RE007 growth inh: inconclusive; AmpC inh no detg: 129.5%; Sm TGR block: 50.1µM*

What do the screens show for `CC1(c2ccc3ccccc3c2)NC(=O)N(CC(=O)N2CCN(S(=O)(=O)c3ccccc3F)CC2)C1=O` (centres undefined)?
AmpC detergent: -0.1%; RE007 growth inh: -14.2%; AmpC inh no detg: 94.0%; Sm TGR block: 6.1%

What do the screens show for `CC(C)[C@H](NC(=O)OC(C)(C)C)c1cc(C(=O)NCCO)c(N)s1`?
RE007 growth inh: 8.5%

How did CC(=O)c1ccc2noc(-c3ccccc3)c2c1 do in these assays?
Giardia FBPA inh: -3.9%; AmpC detergent: -2.9%; RE007 growth inh: -8.9%; AmpC inh no detg: 3.2%; Sm TGR block: -1.7%

Results for CCN(CC)S(=O)(=O)c1cccc(NC(=O)COC(=O)/C=C/c2ccco2)c1 ?
Giardia FBPA inh: -1.6%; AmpC detergent: -10.1%; RE007 growth inh: -9.9%; AmpC inh no detg: -26.3%; Sm TGR block: 22.4µM*

Results for COCCCN(CC(=O)Nc1ccc(N2CCOCC2)cc1)S(=O)(=O)c1ccc(C)cc1 ?
Giardia FBPA inh: -1.1%; AmpC detergent: -3.6%; RE007 growth inh: 2.8%; AmpC inh no detg: -11.6%; Sm TGR block: -2.6%

How did CCOC(=O)CCCCC(=O)c1[nH]c(=O)[nH]c1CN1CCOCC1 do in these assays?
Giardia FBPA inh: -11.8%; AmpC detergent: -9.6%; RE007 growth inh: -4.8%; AmpC inh no detg: -16.9%; Sm TGR block: -26.8%

Results for CCN1C(=O)[C@H]2[C@@H](c3ccc(-c4ccc(C(C)=O)cc4)c(OC)c3)N3CCCC[C@@]3(C(=O)OC)[C@H]2C1=O ?
RE007 growth inh: -12.8%; AmpC inh no detg: 191.4%

Results for CCc1nnc(NC(=O)c2cc(-c3ccco3)nc3ccccc23)s1 ?
Giardia FBPA inh: -1.2%; AmpC detergent: -18.5%; RE007 growth inh: 14.9%; AmpC inh no detg: inconclusive; Sm TGR block: 15.8µM*

Results for CCOC(=O)/C(=C/c1ccc(OC(=O)c2ccncc2)cc1)C(C)=O ?
Giardia FBPA inh: 4.6%; AmpC detergent: -4.3%; RE007 growth inh: -16.7%; AmpC inh no detg: 3.5%; Sm TGR block: inconclusive

Compound activity deposited in PubChem by National Center for Advancing Translational Sciences (NCATS).
